In the antibiotic and cytotoxicity screens of Wong et al. (2023):
The campaign covered roughly 39,000 compounds. About 3,300 (8.5%) were called active. Many of the other results were omitted from the sample, so actives are more common in it than they were.

These molecules were tested on HepG2 (assay: cytotoxicity call (relative viability < 0.9)). Conditions: 10 µM.

SMILES	cytotoxicity call
CNC(=O)C[C@H]1CC[C@@H]2[C@H](COC[C@@H](O)CN2C(=O)c2ccc3c(c2)OCO3)O1	active
O=[N+]([O-])c1ccc2nc(CO)[nH]c2c1	inactive
C[C@H](CO)N1C[C@H](C)[C@@H](CN(C)C(=O)c2cnccn2)Oc2ncc(-c3cccc(C#N)c3)cc2C1=O	inactive
C[C@@H]1CN([C@H](C)CO)C(=O)c2cc(NC(=O)CCCCCC(=O)Nc3ccccc3N)ccc2O[C@H]1CN(C)CC1CCCCC1	inactive
C[C@H](CO)N1C[C@H](C)[C@@H](CN(C)CC2CC2)OCCCC[C@H](C)Oc2ccc(NC(=O)Nc3ccc4c(c3)OCO4)cc2C1=O	inactive
O=C(O)C[C@@H]1C=C[C@@H](NC(=O)c2ccncc2)[C@H](CO)O1	inactive
C[C@H]1CN([C@@H](C)CO)S(=O)(=O)c2ccc(C#Cc3ccccc3)cc2O[C@H]1CN(C)C(=O)CN(C)C	active
C[C@H]1CN([C@@H](C)CO)C(=O)c2cccc(NS(C)(=O)=O)c2O[C@H]1CN(C)S(=O)(=O)c1cccs1	inactive
C[C@@H]1CN([C@H](C)CO)C(=O)c2cc(NC(=O)Nc3cccc4ccccc34)ccc2O[C@H]1CN(C)C(=O)Nc1ccc(F)cc1	inactive
COc1ccc(S(=O)(=O)N[C@@H]2C=C[C@H](CC(=O)N3CCN(c4ccccc4)CC3)O[C@H]2CO)cc1	inactive
Cc1ccc(S(=O)(=O)N(C)C[C@H]2OCCCC[C@H](C)Oc3ccc(NC(=O)CCC(F)(F)F)cc3C(=O)N([C@H](C)CO)C[C@H]2C)cc1	inactive
C[C@H](CO)N1C[C@H](C)[C@H](CN(C)C(=O)Nc2ccc(C(F)(F)F)cc2)OCCCC[C@H](C)Oc2ccc(NS(=O)(=O)c3ccccc3)cc2C1=O	inactive
CC(C)C#Cc1cnc2c(c1)C(=O)N([C@H](C)CO)C[C@H](C)[C@@H](CN(C)C(=O)c1ccc3c(c1)OCO3)O2	inactive
C[C@H]1CN([C@@H](C)CO)C(=O)Cc2cc(NC(=O)Nc3ccc(C(F)(F)F)cc3)ccc2O[C@@H]1CN(C)CC1CCCCC1	inactive
Cc1ccc(S(=O)(=O)N(C)C[C@@H]2Oc3ncc(C#Cc4ccccc4)cc3C(=O)N([C@H](C)CO)C[C@@H]2C)cc1	inactive
C[C@@H]1CCCCO[C@H](CN(C)C(=O)NC2CCCCC2)[C@@H](C)CN([C@H](C)CO)C(=O)c2cc(NC(=O)Nc3ccccc3)ccc2O1	inactive
COc1ccc(CN(C)C[C@@H]2Oc3ccc(NS(=O)(=O)c4cn(C)cn4)cc3C(=O)N([C@@H](C)CO)C[C@@H]2C)cc1	inactive
Cc1ccc2c(c1)/C(=C/c1ccncc1)c1cc3ccccc3nc1-2	active
Nc1ncccc1-c1nc2ccc(-c3ccccc3)nc2n1-c1ccc(C2(N)CCC2)cc1	active
COc1ccc(S(=O)(=O)Nc2ccc3c(c2)C(=O)N([C@H](C)CO)C[C@@H](C)[C@@H](CN(C)S(=O)(=O)c2cccs2)O3)cc1	inactive
Cc1noc(C)c1S(=O)(=O)Nc1ccc2c(c1)C(=O)N([C@H](C)CO)C[C@@H](C)[C@@H](CN(C)C(=O)Nc1cccc3ccccc13)OCCCC[C@@H](C)O2	inactive
C[C@H]1CN([C@@H](C)CO)C(=O)c2cc(-c3ccc(C#N)cc3)cnc2O[C@@H]1CN(C)C(=O)Nc1ccc(C(F)(F)F)cc1	inactive

SMILES	cytotoxicity call
C[C@H]1CN([C@@H](C)CO)C(=O)c2cc(NC(=O)Nc3cccc4ccccc34)ccc2O[C@@H]1CN(C)Cc1ccc2c(c1)OCO2	inactive
C[C@@H]1CN([C@H](C)CO)C(=O)c2cc(NC(=O)Nc3cccc4ccccc34)ccc2O[C@@H](C)CCCCO[C@H]1CN(C)Cc1ccc(Cl)c(Cl)c1	inactive
COc1ccc(S(=O)(=O)Nc2ccc3c(c2)C(=O)N([C@H](C)CO)C[C@@H](C)[C@@H](CN(C)C(=O)NC(C)C)O3)cc1	inactive
COc1ccc(S(=O)(=O)N(C)C[C@@H]2Oc3ccc(NS(=O)(=O)c4cccs4)cc3C(=O)N([C@H](C)CO)C[C@@H]2C)cc1	active
C[C@H](CO)N1C[C@H](C)[C@@H](CN(C)S(=O)(=O)c2ccccc2)Oc2ccc(NC(=O)Nc3cccc4ccccc34)cc2C1=O	inactive
CCS(=O)(=O)Nc1ccc2c(c1)C(=O)N(C)C[C@H](OC)[C@@H](C)CN(CCC(F)(F)F)[C@@H](C)CO2	inactive
C[C@@H]1CN([C@H](C)CO)C(=O)c2cc(NC(=O)Nc3ccc(C(F)(F)F)cc3)ccc2O[C@@H](C)CCCCO[C@H]1CN(C)Cc1ccc(Cl)c(Cl)c1	inactive
C[C@H](CO)N1C[C@H](C)[C@H](CN(C)S(=O)(=O)c2cn(C)cn2)Oc2ccc(NS(=O)(=O)c3ccc(F)cc3)cc2C1=O	inactive
COc1ccc(S(=O)(=O)N(C)C[C@H]2Oc3c(NC(=O)C4CC4)cccc3C(=O)N([C@@H](C)CO)C[C@H]2C)cc1	inactive
O=C(N/N=C/[C@H](O)[C@H](O)[C@@H](O)[C@@H](O)CO)c1ccccc1O	active
COc1ccc(CN(C)C[C@H]2OCCCC[C@H](C)Oc3ccc(NC(=O)Nc4ccc(OC)cc4)cc3C(=O)N([C@@H](C)CO)C[C@H]2C)cc1	active
C[C@H]1CN([C@@H](C)CO)C(=O)Cc2cc(NC(=O)Cc3ccccc3)ccc2O[C@H]1CN(C)S(C)(=O)=O	inactive
Cc1ccc(S(=O)(=O)N(C)C[C@H]2Oc3c(NC(=O)c4cnccn4)cccc3C(=O)N([C@@H](C)CO)C[C@@H]2C)cc1	inactive
c1ccc([C@@H]2CCC[C@H](c3ccccc3)S2)cc1	inactive
O=C1C(O)=C(O)C(=O)C(O)=C1O	active
Cc1ccc(S(=O)(=O)N(C)C[C@@H]2Oc3c(NC(=O)C4CCOCC4)cccc3C(=O)N([C@@H](C)CO)C[C@@H]2C)cc1	inactive
COc1ccc(S(=O)(=O)N(C)C[C@H]2OCCCC[C@H](C)Oc3ccc(NC(=O)c4ccccc4)cc3C(=O)N([C@H](C)CO)C[C@H]2C)cc1	inactive
C[C@H](CO)N1C[C@H](C)[C@@H](CN(C)C(=O)NC2CCCCC2)OCc2ccccc2-c2c(n(C)c3ccccc23)C1=O	inactive
C[C@@H]1O[C@@H](O[C@H]2[C@H](O[C@H]3[C@H](O)[C@@H](O[C@@H]4O[C@H](CO)[C@@H](O[C@@H]5O[C@H](CO)[C@H](O)[C@H]5O)[C@H](O)[C@H]4O)[C@H](O[C@H]4CC[C@]5(C)[C@H]6CC[C@]78OC[C@@]9(CCC(C)(C)C[C@@H]97)[C@H](O)C[C@@]8(C)[C@]6(C)CC[C@H]5C4(C)C)O[C@@H]3C(=O)O)O[C@H](CO)[C@H](O)[C@@H]2O)[C@H](O)[C@H](O)[C@H]1O	inactive
O=C(CCc1cn(CC(=O)N2CCC3(CC2)C(=O)NCN3c2ccccc2)nn1)NO	active
C[C@@H]1CN([C@H](C)CO)C(=O)c2cc(NS(=O)(=O)c3ccc(Cl)cc3)ccc2O[C@H]1CN(C)Cc1ccc(-c2ccccc2)cc1	inactive
C[C@H](N)CCC(=O)NCS(=O)(=O)O	inactive

SMILES	cytotoxicity call
C[C@@H]1CCCCO[C@@H](CN(C)C(=O)c2ccncc2)[C@H](C)CN([C@H](C)CO)C(=O)c2cc(NS(C)(=O)=O)ccc2O1	inactive
COc1ccc(S(=O)(=O)Nc2ccc3c(c2)C(=O)N([C@H](C)CO)C[C@H](C)[C@@H](CN(C)Cc2ccc(Cl)c(Cl)c2)OCCCC[C@@H](C)O3)cc1	active
CCN(CCCCOC(=O)c1ccc(OC)c(OC)c1)C(C)Cc1ccc(OC)cc1.Cl (stereo not given)	active
CC(C)NC(=O)Nc1ccc2c(c1)C(=O)N([C@H](C)CO)C[C@H](C)[C@H](CN(C)C(=O)Nc1ccc(C(F)(F)F)cc1)OCCCC[C@H](C)O2	inactive
CC(C)NC(=O)Nc1ccc2c(c1)CC(=O)N([C@H](C)CO)C[C@@H](C)[C@@H](CN(C)S(=O)(=O)c1ccc(Cl)cc1)O2	inactive
C[C@H]1CN([C@@H](C)CO)S(=O)(=O)c2ccc(C#Cc3ccc(F)cc3)cc2O[C@@H]1CN(C)S(C)(=O)=O	active
COc1ccc([Si](C)(C)[C@@H]2[C@@H](CC(=O)N(CCO)Cc3ccccc3)O[C@]3(C(=O)N(Cc4ccc(N5CCC5=O)cc4)c4ccccc43)[C@H]2C)cc1	inactive
C[C@H](C(=O)O)N1CCCCC1	inactive
O=C1O[C@@H](c2ccccc2)[C@@H](c2ccccc2)N2[C@@H](c3ccc(O)cc3)[C@]3(C(=O)Nc4ccc(C#CC5=CCCCC5)cc43)[C@@H](C(=O)NC[C@H](O)c3ccccc3)[C@H]12	inactive
C[C@@H]1CN([C@H](C)CO)C(=O)c2cc(NS(C)(=O)=O)ccc2O[C@@H]1CN(C)C(=O)Nc1ccc2c(c1)OCO2	inactive
COc1ccccc1[C@@H](NC(=O)C1CCN(CCc2ccc(Br)cc2)CC1)c1ccccn1	inactive
Nc1cc(-c2ccccc2)ccc1O	inactive
CN1C(=O)c2cc(NC(=O)c3ccc(F)cc3)ccc2OC[C@@H]2O[C@@H](CC(=O)N3CCOCC3)CC[C@H]21	active
COc1ccc(S(=O)(=O)Nc2ccc3c(c2)C(=O)N([C@@H](C)CO)C[C@@H](C)[C@H](CN(C)Cc2ccc(C(F)(F)F)cc2)OCCCC[C@H](C)O3)cc1	active
Cc1ccc(-c2ccc3c(c2)O[C@H](CN(C)C(=O)NC(C)C)[C@H](C)CN([C@@H](C)CO)S3(=O)=O)cc1	inactive
CC(C)NC(=O)NCC[C@H]1CC[C@H](NC(=O)CN(C)C)[C@H](CO)O1	inactive
O=c1nc(NCCN2CCOCC2)cn[nH]1	inactive
CCNC(=O)c1csc(N)n1	inactive
CC(C)NC(=O)Nc1ccc2c(c1)CC(=O)N([C@H](C)CO)C[C@H](C)[C@H](CN(C)Cc1ccc(Oc3ccccc3)cc1)O2	inactive
C=CCNC(=O)[C@H]1[C@@H]2C(=O)O[C@@H](c3ccccc3)[C@@H](c3ccccc3)N2[C@@H](c2ccc(OCCO)cc2)[C@]12C(=O)Nc1ccc(C#CC3=CCCCC3)cc12	inactive
C[C@@H]1CN([C@H](C)CO)C(=O)c2cc(NC(=O)Nc3ccc4c(c3)OCO4)ccc2O[C@@H](C)CCCCO[C@@H]1CN(C)S(=O)(=O)c1ccc(Cl)cc1	inactive
CCCN(C)C[C@H]1OCCCC[C@@H](C)Oc2ccc(NC(=O)Cc3ccccc3)cc2C(=O)N([C@H](C)CO)C[C@H]1C	inactive
